Reference: PubChem BioAssay AID1159506 (National Center for Advancing Translational Sciences (NCATS), 2015)
In all, about 59,000 sequences were measured (the read-out: median about -0.00055, lowest 2% from about -2 on). The entries come from a sample that favours the lowest values as a whole.

experiment: Identification of proteins required for the processing of the EWS-FLI1 nascent transcript; conditions: TC32 Ewing sarcoma NR0B1-luc vs CMV-luc (EWS-FLI1 target promoter against control promoter), 48 h; screened at 20 nM (by protocol);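 also: robust z of luciferase light less the median z of siRNAs with the same seed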
Procedure, shortened: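 TC32 Ewing sarcoma cells carrying NR0B1-promoter or CMV-promoter luciferase reporters were reverse-transfected with single siRNAs at 20 nM, three per gene genome-wide. Luminescence was read after 48 h and normalized to non-targeting controls.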

| Sequence | seed-corrected z-score |
| --- | --- |
| UUCCGGUAGAAGAUGAGCC against SHMT2 | 0.314 |
| AAUGUGGUGAAUACCUCGC against TXLNA | 0.621 |
| UCUGCAACAAGAUCAACAG against POP5 | 0.345 |
| UAGCCCUCACCAUAGAUGC against SYNGR2 | 0.181 |
| UUUUCAGUCUCACUAGUUU against MIPEPP3 | 0.623 |
| UAGGCGAUGAAGAGCGUGC against MC1R | 0.184 |
| UUCUCAAUCAGCACGGCCC against GPX2 | -0.162 |
| AACGAUGAUAGAAUUUACG against CLEC16A | -2.32 |
| UCAAAUUCGUCCUGGGUCC against UGT1A5 | -1.44 |
| UUGGGUGCGAUCUGCAGAC against LINC00304 | -0.536 |
| UAGCUUGAUAAUAACCAGC against EMC8 | 0.529 |
| UAAGUCAGGAUAUUCGCUC against CRELD2 | -1.22 |
| UUUGUAGUUGUUCCCAUGC against TTPA | -0.714 |
| UAUGGUGUAAGUUUUCGGG against FARSB | 0.451 |
| UCUGAUGUAAUUUCCAGUU against AARD | 0.424 |
| UUGCAUUUUAUCACAGUAG against LY96 | -0.122 |
| UCCUGCUUCCGGAAUAUCU against PNMA2 | -2.12 |
| AGGUGGAAGAGAAAUAUCU against OR4D11 | -0.264 |

| Sequence | seed-corrected z-score |
| --- | --- |
| AUGUUUCCCAUAACAGUGG against OR4D2 | -3.19 |
| UUCUGGAUUCUUGACCGCU against KRBOX4 | 0.0382 |
| UUCCAGUUAAACUGUAGCC against LOC643770 | -2.78 |
| UAGUCGAACACCAAGAGGG against CDH3 | -0.271 |
| UCUGAGUUUUGAGCUGUCC against MST1R | -0.112 |
| UGAGUCAAUGAUGCGCUUC against SFN | 2.54 |
| UUCUUGAUCUUGGAUCUUU against DLX5 | -0.846 |
| UUUCUUCCCAGGUGUCUUG against PTHLH | -2.12 |
| AAGCUUCUCAUUAAUGCCC against CYB561A3 | -1.26 |
| UUCCUUAGCACCAUUGAUG against MMADHC | 1.09 |
| UCAGCUCGGAUUUCACGGC against SHISA7 | 0.404 |
| UUGGAGAUCAAUCCAGCCU against CBFB | 0.537 |
| UGCUGUAUAAUAUCCUUGC against GALNT3 | 0.503 |
| AUCCGGAUCAUCGAGUCUG against ATP1B4 | -0.782 |
| UUAAGUAUUGGAUUUCAUA against DEFB116 | 0.226 |
| UAAUAUUACCUUUAUGUUG against TBC1D3P2 | 2.12 |
| UUUGAUGAUCUGUAAGGCC against CNOT10 | -2.03 |
| AAAGAGGUGAUAGAGCACG against PAQR4 | -1.03 |
